# Data from publication PMC7862700, “An all-to-all approach to the identification of sequence-specific readers for epigenetic DNA modifications on cytosine”.
# Tests used:
# Assay in all cases: DAPPL (digital affinity profiling via proximity ligation, sequencing); 10 mM Tris-HCl pH 7.5, 50 mM NaCl, 1 mM DTT, 4% glycerol, room temperature, 30 min; GST-TFs on glutathione beads, 16-mer random dsDNA library, 0.1% formaldehyde crosslink after washing; high values mean tight binding
# Details in all cases: protein: recombinant; tags: N-terminal GST; dsDNA, one strand shown
# FLI1 = target: T1, FLI1 (Homo sapiens, UniProt Q01543 1-452)
# T1 sequence: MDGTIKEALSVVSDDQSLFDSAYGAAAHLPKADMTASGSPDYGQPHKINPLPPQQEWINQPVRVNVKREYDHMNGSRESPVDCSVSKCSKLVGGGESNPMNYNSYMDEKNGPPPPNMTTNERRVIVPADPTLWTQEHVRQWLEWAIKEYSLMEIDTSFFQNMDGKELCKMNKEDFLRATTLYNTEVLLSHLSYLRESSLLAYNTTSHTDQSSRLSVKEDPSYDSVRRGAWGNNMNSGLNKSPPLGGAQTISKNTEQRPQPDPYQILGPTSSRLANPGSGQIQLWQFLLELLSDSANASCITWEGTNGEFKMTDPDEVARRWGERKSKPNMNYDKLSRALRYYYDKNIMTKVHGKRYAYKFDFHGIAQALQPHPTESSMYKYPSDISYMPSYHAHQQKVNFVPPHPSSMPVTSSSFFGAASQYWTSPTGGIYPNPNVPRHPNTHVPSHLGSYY
# How it was run: (§1)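 Binding signal is each hexamer's read frequency for a factor divided by its frequency in the tag-only sample. The factors were GST-fused human transcription factors from yeast, captured on glutathione beads, DNA-barcoded and pooled with that sample. Pools were incubated with 200 nmole of a random double-stranded 16-mer DNA library in Tris/NaCl/DTT/glycerol buffer at room temperature for 30 min, then washed, crosslinked with 0.1% formaldehyde, proximity-ligated with BsaI/T4 ligase (1 h, 37 °C), PCR-amplified and sequenced on an Illumina NextSeq500.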
# GABPA = target: T2, GABPA (Homo sapiens, UniProt Q06546 1-454)
# T2 sequence: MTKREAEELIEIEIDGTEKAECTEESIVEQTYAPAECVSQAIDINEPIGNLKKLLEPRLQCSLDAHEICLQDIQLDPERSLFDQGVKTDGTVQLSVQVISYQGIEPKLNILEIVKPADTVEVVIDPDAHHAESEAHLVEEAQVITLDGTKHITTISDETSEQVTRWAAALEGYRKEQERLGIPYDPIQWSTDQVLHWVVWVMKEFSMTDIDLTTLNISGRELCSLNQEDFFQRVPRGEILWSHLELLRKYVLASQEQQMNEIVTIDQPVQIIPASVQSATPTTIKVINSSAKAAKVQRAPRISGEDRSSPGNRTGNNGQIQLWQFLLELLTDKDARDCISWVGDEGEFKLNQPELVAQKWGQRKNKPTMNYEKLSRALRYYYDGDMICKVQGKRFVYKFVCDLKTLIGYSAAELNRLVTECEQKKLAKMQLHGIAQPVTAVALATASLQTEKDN
# How it was run: as §1
# ELF1 = ELF1 (Homo sapiens, UniProt P32519 1-619)
# How it was run: as §1
# ELK3 = target: T3, ELK3 (Homo sapiens, UniProt P41970 1-407)
# T3 sequence: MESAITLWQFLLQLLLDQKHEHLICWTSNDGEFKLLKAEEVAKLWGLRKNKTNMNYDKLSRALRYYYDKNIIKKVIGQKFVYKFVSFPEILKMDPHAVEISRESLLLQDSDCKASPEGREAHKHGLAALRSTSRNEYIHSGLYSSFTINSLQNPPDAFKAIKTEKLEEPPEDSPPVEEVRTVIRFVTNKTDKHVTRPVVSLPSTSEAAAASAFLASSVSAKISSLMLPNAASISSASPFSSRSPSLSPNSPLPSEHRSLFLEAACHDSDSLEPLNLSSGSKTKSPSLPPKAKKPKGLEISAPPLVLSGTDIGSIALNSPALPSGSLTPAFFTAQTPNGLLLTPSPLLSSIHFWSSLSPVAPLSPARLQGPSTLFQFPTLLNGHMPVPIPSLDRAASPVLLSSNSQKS
# How it was run: as §1
# ERF = target: T4, ERF (Homo sapiens, UniProt P50548 1-548)
# T4 sequence: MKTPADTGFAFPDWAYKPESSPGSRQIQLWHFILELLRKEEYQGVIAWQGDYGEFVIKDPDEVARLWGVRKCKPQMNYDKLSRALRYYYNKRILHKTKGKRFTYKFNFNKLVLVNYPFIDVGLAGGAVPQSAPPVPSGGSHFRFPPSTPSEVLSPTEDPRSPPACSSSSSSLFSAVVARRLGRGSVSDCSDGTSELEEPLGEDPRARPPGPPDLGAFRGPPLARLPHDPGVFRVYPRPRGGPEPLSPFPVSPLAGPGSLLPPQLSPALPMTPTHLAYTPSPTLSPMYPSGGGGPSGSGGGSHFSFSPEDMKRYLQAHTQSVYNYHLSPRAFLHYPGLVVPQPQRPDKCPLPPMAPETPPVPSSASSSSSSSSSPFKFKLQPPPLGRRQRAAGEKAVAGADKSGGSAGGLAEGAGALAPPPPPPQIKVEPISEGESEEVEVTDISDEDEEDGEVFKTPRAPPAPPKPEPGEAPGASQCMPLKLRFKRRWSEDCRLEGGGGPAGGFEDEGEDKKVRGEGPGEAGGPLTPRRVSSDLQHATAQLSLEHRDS
# How it was run: as §1
# ETS2 = target: T5, ETS2 (Homo sapiens, UniProt P15036 1-469)
# T5 sequence: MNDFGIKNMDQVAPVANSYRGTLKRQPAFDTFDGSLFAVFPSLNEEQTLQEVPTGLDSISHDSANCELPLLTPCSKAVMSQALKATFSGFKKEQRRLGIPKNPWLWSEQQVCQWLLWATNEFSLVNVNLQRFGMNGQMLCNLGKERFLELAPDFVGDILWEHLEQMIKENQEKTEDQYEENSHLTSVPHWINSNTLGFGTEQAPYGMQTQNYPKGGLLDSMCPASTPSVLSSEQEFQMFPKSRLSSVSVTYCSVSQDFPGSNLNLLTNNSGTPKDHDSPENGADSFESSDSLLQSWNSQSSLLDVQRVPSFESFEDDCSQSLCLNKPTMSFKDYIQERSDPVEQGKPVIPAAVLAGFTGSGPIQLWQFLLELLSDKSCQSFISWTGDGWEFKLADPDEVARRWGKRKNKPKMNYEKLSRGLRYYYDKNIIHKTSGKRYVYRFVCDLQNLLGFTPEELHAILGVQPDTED
# How it was run: as §1
# ETV7 = target: T6, ETV7 (Homo sapiens, UniProt Q9Y603 1-341)
# T6 sequence: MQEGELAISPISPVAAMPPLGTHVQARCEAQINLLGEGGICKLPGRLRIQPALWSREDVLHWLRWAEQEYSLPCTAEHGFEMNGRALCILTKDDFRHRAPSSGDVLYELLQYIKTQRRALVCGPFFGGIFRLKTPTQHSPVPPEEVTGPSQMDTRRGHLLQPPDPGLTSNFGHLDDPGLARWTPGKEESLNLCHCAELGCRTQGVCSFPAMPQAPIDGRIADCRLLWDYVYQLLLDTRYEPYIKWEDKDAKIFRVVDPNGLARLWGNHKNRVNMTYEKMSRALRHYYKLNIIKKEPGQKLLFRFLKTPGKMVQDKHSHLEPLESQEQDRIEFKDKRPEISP
# How it was run: as §1
# Chain of ELF1 (P32519 whole entry): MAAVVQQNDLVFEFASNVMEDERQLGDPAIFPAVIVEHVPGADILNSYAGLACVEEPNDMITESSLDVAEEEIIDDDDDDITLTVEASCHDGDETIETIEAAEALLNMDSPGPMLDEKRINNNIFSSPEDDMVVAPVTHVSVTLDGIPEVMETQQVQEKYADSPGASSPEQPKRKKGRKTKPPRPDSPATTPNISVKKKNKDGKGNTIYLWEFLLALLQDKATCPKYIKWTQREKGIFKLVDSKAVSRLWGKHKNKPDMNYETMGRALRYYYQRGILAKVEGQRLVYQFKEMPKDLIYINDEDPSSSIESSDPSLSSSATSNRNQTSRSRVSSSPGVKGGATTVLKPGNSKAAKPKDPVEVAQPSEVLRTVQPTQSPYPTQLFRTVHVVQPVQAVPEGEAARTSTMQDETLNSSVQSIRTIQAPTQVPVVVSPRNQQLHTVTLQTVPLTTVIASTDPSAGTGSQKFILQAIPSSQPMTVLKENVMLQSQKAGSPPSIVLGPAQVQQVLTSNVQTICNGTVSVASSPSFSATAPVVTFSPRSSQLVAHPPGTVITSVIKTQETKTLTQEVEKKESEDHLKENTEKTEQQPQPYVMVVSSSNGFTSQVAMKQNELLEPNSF
sequence,measurement,setting,value
ACAAAG,binding signal,FLI1,"1.04 fold enrichment (6-mer frequency, TF over GST control)"
same,binding signal,GABPA,"1.03 fold enrichment (6-mer frequency, TF over GST control)"
same,binding signal,ELF1,"1.02 fold enrichment (6-mer frequency, TF over GST control)"
same,binding signal,ELK3,"1.04 fold enrichment (6-mer frequency, TF over GST control)"
same,binding signal,ERF,"1.01 fold enrichment (6-mer frequency, TF over GST control)"
same,binding signal,ETS2,"1.01 fold enrichment (6-mer frequency, TF over GST control)"
same,binding signal,ETV7,"1.01 fold enrichment (6-mer frequency, TF over GST control)"
